Measured values from PubChem BioAssay (Tox21).
Unmarked numbers belong to inactive results. Activity calls are given as the source filed them. The call rests on the fitted dose curve; in most records, active means well fitted curve in the direction sought with a large enough effect in the repeat runs; inconclusive means weak or mixed curves; inactive means flat fitted curve, though single readings scatter.

Experiment: qHTS assay to test for compound auto fluorescence at 460 nm (blue) in HepG2 cell free culture (AID 720685)
Conditions: Cell-free culture medium, blue autofluorescence 405/460 nm; series mostly up to 91.3 µM; fluorescence, % of fluorescent control: at the top concentration
From the text: U.S. Tox21 Program National Center for Advancing Translational Sciences [NCATS] NIH Chemical Genomics Center [NCGC] U.S. Environmental Protection Agency [EPA] National Institutes of Environmental Health Sciences [NIEHS] National Toxicology Program [NTP] U.S. Food and Drug Administration [FDA] Tox21 Assay Overview: Compound auto fluorescence often interferes with screening of the compound library against various biological targets and signaling pathways. Some of these compounds may have fluorophoric properties. Such properties may interfere with the assay outputs resulting in false positives and/or negatives. To decrease such complications and ensure the compound activities are relevant in terms of biological response, the Tox21 10K compound library was screened for auto fluorescence. From the fluorophores used as reporter signals in our screening assays, the auto fluorescence equivalencies of compounds against three fluorophores have been evaluated: Triamterene, Fluorescein and Rose Bengal sodium for blue, green and red fluorescence, respectively. The fluorescence intensities were measured using Excitation/Emission wavelengths at 405/460nm, 485/535nm and 540/590nm for blue, green and red labels, respectively. This assay includes the blue fluorescence data.
Tox21 Assay Protocol Summary: 5 uL of culture medium (MEM containing 10% FBS) per well was dispensed into black wall/clear bottom 1536-well plates using a Multidrop Combi Dispenser (ThermoFisher Scientific, Waltham, MA). After 23 nL compound or DMSO vehicle was transferred into assay plate by a pintool work station (Kalypsys, San Diego, CA), fluorescence intensities in the assay plates were measured by an Envision (PerkinElmer, Shelton, CT) plate reader using three labels for measuring blue, green and red fluorescence at […] 460, 535 and 590nm respectively.
On the % scale 0 is the no-effect control and ±100 the full control effect.

SMILES | fluorescence, % of fluorescent control | Potency
CCN(CC)CCc1c[nH]c2ccccc12 | 1.53% [at 95.7 µM] | –
CC1=C2C[C@H]3[C@@H](CC=C4C[C@@H](O)CC[C@@]43C)[C@@H]2CC[C@]12O[C@@H]1C[C@H](C)CN[C@H]1[C@H]2C | 0.0343% [at 46 µM] | –
Oc1cc(Cl)cc(Cl)c1 | -0.0689% | –
c1ccc2nc(N3CCNCC3)ccc2c1 | 0.0167% [at 46 µM] | –
COC(=O)C(C)N(C(=O)c1ccco1)c1c(C)cccc1C (stereo not given) | -0.0086% | –
S=C=NCCc1ccccc1 | 0.922% | –
COP(=O)(OC)O/C(=C\Cl)c1cc(Cl)c(Cl)cc1Cl | 0.735% | –
[Cl-].[Cl-].[Cl-].[Yb+3] | 0.261% | –
CNC(C)(C)Cc1ccccc1 | -0.0785% [at 18.6 µM] | –
O=S(=O)(O)F | 0.0421% [at 95.7 µM] | –
ClC(Cl)C(Cl)(Cl)Cl | 0.0092% | –
N#CSCc1ccccc1 | -0.0606% | –
CCN(CC)Cc1nccn1-c1ccc([N+](=O)[O-])cc1C(=O)c1ccccc1Cl | 0.0099% [at 46 µM] | –
CC(C)C(Nc1ccc(C(F)(F)F)cc1Cl)C(=O)OC(C#N)c1cccc(Oc2ccccc2)c1 (stereo not given) | 0.12% | –
CCn1cc[n+](C)c1 (tested in a mixture with another compound) | -0.0561% | –
O=C(N[C@@H]1N=C(c2ccccc2F)c2cccc3c2N(CC3)C1=O)c1cc2ccccc2[nH]1 | 0.102% [at 46 µM] | –
O=[N+]([O-])[O-].[Tl+] | -0.0656% | –
CC(=O)[O-].CC(=O)[O-].O.O.O.[Pb+2] | 0.109% | –
CC(=O)[O-].CC(=O)[O-].CC(=O)[O-].[Sb+3] | -0.11% [at 3.72 µM] | –
[O]=[Cr](=[O])([OH])[O][Cr](=[O])(=[O])[OH] | – | inactive

SMILES | fluorescence, % of fluorescent control | Potency
O=[N+]([O-])C(Br)Br | -0.122% | –
COc1ccc2[nH]cc(CCN(C(C)C)C(C)C)c2c1 | 0.0578% [at 95.7 µM] | –
[O]=[Cr][O][Cr]=[O] | -0.094% [at 95.7 µM] | –
CCOP(=S)(NC(C)C)Oc1ccccc1C(=O)OC(C)C (stereo not given) | 0.0572% | –
CC(C)Br | 0.0057% | –
Clc1cc(Cl)c(-c2cc(Cl)c(Cl)cc2Cl)cc1Cl | -0.0835% [at 46 µM] | –
COP(=S)(NC(C)C)Oc1ccc(C)cc1[N+](=O)[O-] (stereo not given) | -0.111% | –
CCCCn1cc[n+](C)c1.[Cl][Fe-]([Cl])([Cl])[Cl] | -0.112% | –
CCOP(=O)(OCC)Oc1cc(C)nc(C(C)C)n1 | -0.0447% | –
CC(C)[C@@H](Nc1ccc(C(F)(F)F)cc1Cl)C(=O)OC(C#N)c1cccc(Oc2ccccc2)c1 (stereo not given in full) | 0.119% | –
CCNS(=O)(=O)C(F)(F)C(F)(F)C(F)(F)C(F)(F)C(F)(F)C(F)(F)C(F)(F)C(F)(F)F | -0.0278% | –
CC(=O)[O][Pb]([c]1ccccc1)([c]1ccccc1)[c]1ccccc1 | -0.111% | –
C[C@]12C/C(=C/O)C(=O)C[C@@H]1CC[C@@H]1[C@@H]2CC[C@@]2(C)[C@H]1CC[C@]2(C)O | – | inactive
COC(=O)/C=C(\C)OP(=O)(OC)OC | 0.0098% | –
CSC1=N[C@@](C)(c2ccccc2)C(=O)N1Nc1ccccc1 | 0.0306% | –
O=[N+]([O-])c1cc(C(F)(F)F)c(Cl)c([N+](=O)[O-])c1Nc1ncc(C(F)(F)F)cc1Cl | -0.0945% | –
CCCCn1cc[n+](C)c1 (tested in a mixture with another compound) | 0.106% | –
BrCC(Br)(Br)Br | 0.0731% [at 95.7 µM] | –
O=C1C[C@@H]2OCC=C3CN4CC[C@]56c7ccccc7N1[C@H]5[C@H]2[C@H]3C[C@H]46 | – | inactive
Cc1ccc2cc3c(ccc4ccccc43)c3c2c1CC3 | 0.407% [at 46 µM] | –
